# Source: PubChem BioAssay (NCI)
# Where “and” joins values, the source holds several entries; their conditions need not be identical. Equal entries are not always repeated. The panel holds about 83,000 compounds, 20% with a hit somewhere; the sample as a whole holds those more often.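 Values shown are percent growth following 48 h exposure of cells in 96-well plates to a single concentration of compound; below 10 was considered active.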 Calls of active or inactive are those of the source.
# Tested on: MDA-MB-468 breast
# Assay: NCI-60 one-dose screen, 48 h (100 = growth as untreated, 0 = no growth, -100 = all killed)
# Conditions: 10 µM unless noted
row,Compound,growth
1,COc1ccc(/C=C/c2n[nH]c3ccc(N4CCOC4=O)cc23)cc1,-0.999% (active)
2,Cc1ccc(NC(=O)Nc2c(Cl)cccc2Cl)cn1,72.8% (inactive)
3,O=[N+]([O-])CC(c1ccccc1)c1c[nH]c2ccccc12 (configuration not stated),22.7% (inactive)
4,COc1ccc(C(=O)n2nc(/C=C/c3ccc(O)c(OC)c3)cc2/C=C/c2ccc(O)c(OC)c2)cc1,-8.43% (active)
5,N#Cc1c(-c2ccc(Cl)cc2)nc(SCc2ccc([N+](=O)[O-])cc2)nc1N1CCNCC1,-44.2% (active)
6,CCCCCCCCCCCCCCCCCCOc1ccccc1CC(=O)NCC[N+](C)(C)C,19% (inactive)
7,COc1ccc(/C=C(\C#N)c2cc3ccccc3n2C)cc1,27.6% (inactive)
8,COc1ccc2c(c1)C(=O)/C(=C/c1ccc([N+](=O)[O-])o1)O2,-49.4% (active)
9,Cc1ccccc1OCC(O)COc1ccccc1C,105% (inactive)
10,COc1cc2nc3c(=O)n(-c4ccc(C#N)cc4)cnn3c(=O)c2cc1OC,97.4% (inactive)
11,COc1ccc(Cn2cc3c(c2)-c2oncc2CC3)cc1OC,-7.7% (active)
12,CCC(N)(C(=O)O)c1ccc(F)cc1 (configuration not stated),105% (inactive)
13,COc1cc(-c2nc3sccn3c2-c2ccnc(NCCNS(=O)(=O)c3ccc(Cl)cc3)n2)ccc1F,29.7% (inactive)
14,Cc1cc2ccccc2nc1-c1ccccc1F,105% (inactive)
15,CC(C)(CCCN=C(N)Nc1ccc(Cl)cc1)c1ccc(F)cc1,16.1% (inactive)
16,CCCCCC/C=C\CCCCCCCCCc1cc(O)cc(OC)c1O,-54.1% (active)
17,COC1=CC(c2ccc[nH]2)=N/C1=C\c1[nH]c(C)c(C(=O)CCCCC(=O)NCc2ccccc2)c1C,4.21% (active)
18,COc1cc(C2CC(c3cccc(Nc4ccnc5cc(Cl)ccc45)c3)=NN2C=O)cc(OC)c1OC (configuration not stated),-37.1% (active)
19,CSc1nc2sc3cc(Cl)ccc3n2c(=N)c1C#N,-45% (active)

row,Compound,growth
1,CN1CCN(CC#CCn2c3c(c4ccccc42)C[C@]2(C)[C@H]4CC=C5[C@@H]6CC(C)(C)CC[C@]6(C(=O)N6CCOCC6)CC[C@@]5(C)[C@]4(C)CC[C@H]2C3(C)C)CC1,79.4% (inactive)
2,CC(C)CCC[C@@H](C)[C@H]1CC[C@H]2[C@@H]3CC=C4N(c5ccccc5)C(=O)CC[C@]4(C)[C@H]3CC[C@]12C,96.4% (inactive)
3,CN1C2CCC1/C(=C\c1ccc(Cl)cc1)C(=O)/C2=C/c1ccc(Cl)cc1,59.1% (inactive)
4,O=S(=O)(Nc1ccc(OC(F)F)cc1)c1ccc(-c2cnc(C3CC3)o2)cc1,-9.07% (active)
5,COc1ccc(-c2[nH]c(=S)n(C(CC3(C)NCC(=O)N3n3c(-c4ccccc4)cc(C)nc3=S)c3ccc(OC)cc3)c(=O)c2Br)cc1 (configuration not stated),-14.9% (active)
6,CN(C)c1ccc(C(=O)c2ccc(N(C)C)c(N)c2)cc1N,-20.9% (active)
7,COc1nc(/C=C\Nc2ccc3c(c2)OCCOCCOCCOCCO3)nc(OC)n1,108% (inactive)
8,COc1cc(-c2nn(-c3cccc(NC(=O)CCN4CCN(C)CC4)c3)cc2-c2ccncc2)ccc1Cl,18.2% (inactive)
9,C=CCn1c(SCC(=O)Nc2ccc(C(=O)/C=C/c3cc(OC)c(OC)c(OC)c3)cc2)nnc1-c1ccc(OC)cc1,-26.5% (active)
10,C=CCn1c(SCC(=O)Nc2ccc(C(=O)/C=C/c3cc(OC)c(OC)c(OC)c3)cc2)nnc1-c1ccc(Cl)cc1,2.35% (active)
11,COc1cc(/C=C/c2cc(/C=C/c3ccc(O)c(OC)c3)n(C(=O)Nc3ccccc3Cl)n2)ccc1O,-24.2% (active)
12,O=C(O)c1cc(=O)[nH]c(=O)[nH]1,97.9% (inactive) and 80.6% (inactive)
13,COc1ccc(/C=C/C(=O)c2ccc(NC(=O)CSc3nnc(-c4cc(OC)c(OC)c(OC)c4)o3)cc2)cc1,-60.5% (active)
14,CN1C(=O)NC(c2ccc3c(c2)OCO3)C=C1c1ccccc1 (configuration not stated),98.2% (inactive)
15,COc1cc(/C=C/C(=O)c2c(C)oc3nc[nH]c(=O)c23)cc(OC)c1OC,64.3% (inactive)
16,N#Cc1c(N)nc2c(c(-c3ccc(Cl)cc3)nn2-c2ccccc2)c1C#N,90.1% [100 µM] (inactive)
17,CCCCNC(=O)NS(=O)(=O)c1ccc(N2N=C(c3cc(C)ccc3C)CC2c2cc(OC)c(OC)c(OC)c2)cc1 (configuration not stated),24.4% (inactive)
18,C#C[C@@]1(O)[C@@H](CO)O[C@@H](n2ccc3c(N)ncnc32)[C@@H]1O,-45.3% (active)
